Experimental data reported in PubChem BioAssay AID952 (NMMLSC, 2007).
Hit rate of the full screen: of about 190,000 compounds, about 45 (0.02%) were called active. Rule as the data show it: active = inhibition above about 40%. A selection follows.

target: Bcl-2-like protein 2 (Homo sapiens) (UniProt Q92843); assay: Bcl-W/Bim complex disruptors – biochemical, multiplexed, bead-based flow cytometry, primary screen (AID 952); conditions: Bim peptide-Bcl-W binding, at 10 µM, stronger effect = higher value;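 also: 0% = bound tracer without compound and 100% = peptide blocker; higher means less fluorescent Bim peptide bound to Bcl-W beads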
Sequence (Q92843 whole entry, looked up): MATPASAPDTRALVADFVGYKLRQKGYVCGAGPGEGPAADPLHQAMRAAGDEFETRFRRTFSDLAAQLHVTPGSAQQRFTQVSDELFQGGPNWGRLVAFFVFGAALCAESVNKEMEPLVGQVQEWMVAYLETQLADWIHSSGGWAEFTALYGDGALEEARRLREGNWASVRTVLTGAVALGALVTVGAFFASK

inhibition, inactive:
CCOC(=O)NC(=O)/C(C#N)=C\c1ccccc1 -2%
Cc1cc(C)cc(NC(=O)N2CCCCCCC2)c1 0%
Cc1[nH]c2ccccc2c1C(=O)COC(=O)c1c(-c2ccccc2)noc1C -1%
COc1cc(SC#N)ccc1N=Cc1c(C)[nH]n(-c2ccc(C)cc2)c1=O 6%
O=C(NCc1ccccc1)C1CCCN(c2nc3ccsc3c(=O)s2)C1 (stereo not given) -4%
CCN(CC)CC(=O)Nc1sc2c(c1C(=O)c1ccccc1C)CCC2 0%
O=C(Nc1nnc(-c2ccco2)o1)c1ccc(S(=O)(=O)N2CCOCC2)cc1 0%
Cc1nc(N2CCOCC2)sc1C(=O)NN 0%
CC1CCN(C(=S)c2cccc([N+](=O)[O-])c2)CC1 0%
N/C(=N\OC(=O)CCCC(=O)O)c1ncc(C(F)(F)F)cc1Cl -1%
Cc1ccc(SC(C)C(=O)NCc2ccc(F)cc2)cc1 (stereo not given) 0%
Cc1ccc(Nc2cc(C)nc3c(C)ccc([N+](=O)[O-])c23)cc1 0%
N#Cc1c(NC(=O)c2ccc(N3CCOCC3)c([N+](=O)[O-])c2)sc2c1CCCC2 -4%
Cc1cc(C)nc(-n2nc(C)cc2NC(=O)c2ccc(F)cc2F)n1 1%
CCc1nn(CCCN2CCN(c3cccc(Cl)c3)CC2)c(=O)n1CCOc1ccccc1 -5%
C/C(=N/N1CCN(Cc2cccc3ccccc23)CC1)c1cccnc1 0%
O=C1CC(c2cccc(Cl)c2)CC(O)=C1C=Nc1ccccc1 (stereo not given) -5%
Cc1cnc(C(=O)OCC(=O)N2CCc3ccccc32)cn1 0%
CC(=O)C1(C)N(O)C(C)(C)C(c2cccs2)=[N+]1[O-] (stereo not given) 0%
O=C(OCC(=O)c1cccs1)c1ccc([N+](=O)[O-])o1 0%
O=C(CCl)N(Cc1cccc([N+](=O)[O-])c1)c1cccc(Cl)c1 1%
c1ccc2c(c1)OCCOCCOCCO2 0%
CCOc1cccc2c1OC1(CCCCC1)N1N=C(c3cccnc3)CC21 (stereo not given) -4%
CCCC(=O)Nc1ccc(C(=O)N/N=C/c2ccc[nH]2)cc1 -5%
Cc1ccc(S(=O)(=O)N(C)C)cc1NC(=O)COC(=O)c1c(C)noc1C 0%
Cc1cc(/C=N/NC(=O)c2cccnc2)c(C)n1CC(C)C 1%
CC(=O)Nc1ccc(NC(=O)CSc2nnc(COc3ccccc3C)n2CC2CCCO2)cc1 (stereo not given) -2%
Cc1cc(C)n2nc(C(=O)N3CCN(Cc4ccc5c(c4)OCO5)CC3)nc2n1 -2%
C/C(=N/Nc1ccc(Cl)cc1)c1cnnc(-c2ccccc2)n1 -1%
O=C(O)/C=C/C(=O)NNc1ccc([N+](=O)[O-])cc1 5%
CCOC(=O)c1cccc(NC(=O)CCOc2ccccc2)c1 -1%
O=C(Cn1nnc2ccccc2c1=O)NCc1ccc(Cl)cc1 -1%
CSc1nc2ccccc2c(=O)n1Cc1ccc(F)cc1 0%
COc1ccc(NC(=S)NCC2CCN(c3ccc(OC)cc3)C2)cc1 (stereo not given) 0%
CCOc1ccc(N2C(=O)/C(=C/c3ccc(C)o3)N(C)C2=S)cc1 4%
O=c1[nH]n2c(-c3ccccc3)nc(O)c2c2ccccc12 -1%
COc1ccc(C(C(=O)NC2CCCCC2)N(C(=O)CCl)c2ccccc2Cl)cc1 (stereo not given) 0%
OC(CNCc1ccc(Cl)c(Cl)c1)c1ccccc1 (stereo not given) 0%
O=C(COc1ccc(Cl)cc1[N+](=O)[O-])N1CCCCC1 3%
Cc1nccn1CC(=O)N/N=C/c1ccc(O)c(O)c1 -5%
CN(Cc1nc2ccc(F)cc2[nH]1)Cc1nc(CC2CC2)no1 -6%
Nc1nnc(SCC(=O)OCc2ccc(Cl)c(Cl)c2)s1 3%
CN(C)CCOc1cccc(Br)c1 -3%
Clc1cc(-c2ccc(/C=N/n3cnnc3)o2)ccc1Br 0%
CCC(=O)N(Cc1cc2ccccc2[nH]c1=O)c1ccc(OC)cc1 0%
CCOC(=O)c1cnc2c(c(C)nn2CC)c1Cl -1%
CN(C)/N=C/c1cn(-c2ccccc2)nc1-c1cccnc1 1%
Cc1cc(C)n(-c2ccc(C(=O)O)cc2[N+](=O)[O-])n1 0%
CCCCNC(=O)C1CCC(CNS(=O)(=O)c2ccc(NC(C)=O)cc2)CC1 (stereo not given) 1%
C=CCn1c(=NC(=O)c2cccs2)sc2cc(NC(C)=O)ccc21 0%
O=C(NNC(=S)NCc1ccccc1)c1ccc(OC(F)F)cc1 1%
CC(=O)c1cccc(-n2nnnc2SCC(=O)NNC(=O)C2CCCCC2)c1 0%
CC(=O)c1cc(C#N)c(SCC(=O)Nc2nccs2)nc1C -1%
COCCNC(=O)c1ccc(-n2c(SCc3cccnc3)nc3ccccc3c2=O)cc1 -4%
CCCCN(CC)CCNC(=O)CCNC(=O)Cn1ccc2ccccc2c1=O -2%
CCN(CC(=O)NCc1cccs1)S(=O)(=O)c1ccc(NC(C)=O)cc1 0%
CN(CCC1CCOCC1)Cc1cn[nH]c1-c1ccc(-c2ccccc2)cc1 -1%
O=C(NC(=S)N1CCN(Cc2ccccc2)CC1)c1ccccc1 -3%
CCOC(=O)c1c(NC(=O)C(C)Sc2c[nH]c3ccccc23)sc2c1CCC2 (stereo not given) -3%
COc1cc(NC(=S)NCc2ccco2)c(OC)cc1Cl -1%
O=C(c1ccc(F)cc1)c1cn(Cc2ccc(F)cc2)c2cc3c(cc2c1=O)OCCO3 -4%
COc1cc(C)c(S(=O)(=O)N2CCOCC2)c(C)c1C -3%
Cc1nnsc1C(=O)N/N=C/c1cccc(C(F)(F)F)c1 -2%
CCOC(=O)c1[nH]c2c(c1-c1ccccc1)C(=O)CC(c1ccc(Cl)cc1)C2 (stereo not given) -3%
COc1ccc(N=C2SC(C(=O)Nc3ccc(F)cc3)CC(=O)N2C)cc1 (stereo not given) 0%
